Drawing on PubChem BioAssay, this text covers z-score for 35 compounds.

The structures appear in SMILES notation.

A short description of this assay: basal RPMI8226 viability, no added stimulus, profiling panel, cell-based, calcein-AM fluorescence, 48 h, PK04 Diversity Set (AID 1166).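 Note: cells grown under basal conditions without added stimulus; test concentration not given here.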 The conditions noted are these: RPMI8226 myeloma viability, higher = more signal.
For `Cc1ccc(S(=O)(=O)N2[C@@H](c3ccccc3)C(C(=O)O)=C[C@H]2C(C)(C)C)cc1`, the z-score is -0.711.

Consider `C=C1C(=O)C=C2CN(C(=O)c3ccccc3)[C@@](Cc3ccc(F)cc3)(C(=O)OC)[C@@H]12`, for which the z-score is -4.73.

Regarding `COC(=O)[C@@]1(Cc2ccc(F)cc2)[C@H]2c3cc(C(=O)N4CCCC4)n(CCc4c[nH]c5cc(F)ccc45)c3C[C@H]2CN1C(=O)c1ccccc1`, the z-score was -1.37.

In the case of `CCCCN1CC=CC23O[C@@H]4C=CCCOC(=O)C4[C@H]2C(=O)N(CCO)[C@@H]3C1=O` (stereo not given in full), the z-score was -0.105.

With `Cc1ccc(S[C@]2(C(=O)NC3CC3)CC(=O)N(C3Cc4ccccc4C3)[C@@H]2c2ccc(CO)cc2I)cc1`, the z-score is -1.9.

With `C=CCOC(=O)[C@H]1[C@@H]2C(=O)O[C@@H](c3ccccc3)[C@@H](c3ccccc3)N2[C@@H](c2ccc(OCCOC(=O)[C@H]3C[C@H]4C(=O)NCC(=O)N4[C@H]3c3cccc(OCCO)c3)cc2)[C@]12C(=O)Nc1ccc(I)cc12`, the z-score is 0.491.

Take `CC1(C)OB(/C=C\CC(OC(=O)c2ccncc2)c2ccccc2)OC1(C)C` (stereo not given): the z-score is -1.45.

On to `CC[C@@H](O[Si](C#C[Si](C(C)C)(C(C)C)C(C)C)(C(C)C)C(C)C)c1cn([C@H](CO)Cc2ccccc2)nn1`, for which the z-score is 0.944.

`C=C[C@H](OC)[C@@H](O)c1ccc(OC)c(O)c1`: the z-score was -0.991.

For `CC(C)(C)OC(=O)CC[C@@]1(C(N)=O)N=C(c2ccc(OCCCO)cc2)O[C@@H]1c1ccccc1CN=[N+]=[N-]`, the z-score was 0.116.

Take `COCCOC(=O)N1C(=O)[C@@]2(c3cc(C#CCNC(N)=O)ccc31)[C@H](c1ccc(O)cc1)N1[C@H](c3ccccc3)[C@H](c3ccccc3)OC(=O)[C@H]1[C@@H]2C(=O)N1CCc2cc(OC)c(OC)cc2C1`: the z-score is 0.542.

`COc1cc2c(cc1O)C(C)N(Cc1sc3ccccc3c1Cl)CC2` (stereo not given): the z-score was 0.624.

On to `COCCOC(=O)N1C(=O)[C@@]2(c3cc(C#CCC(C(=O)OC)C(=O)OC)ccc31)[C@H](C(N)=O)[C@H]1C(=O)O[C@H](c3ccccc3)[C@H](c3ccccc3)N1[C@@H]2c1ccccc1OCCO`, for which the z-score was -3.48.

`C[C@H]1C2[C@H](Cc3ccccc3)NC(=O)[C@]23C(=O)N[C@@H](Cc2ccccc2)C(=O)N2CCC[C@H]2C(=O)NC/C=C/CC/C=C/C3[C@@H]2O[C@]12C` (stereo not given in full): the z-score is -0.876.

Regarding `C[C@@]1([C@@H](NS(=O)(=O)c2cccc3cccnc23)c2ccc(-c3ccccc3)cc2)C[C@H]1C1CCCCC1`, the z-score is -1.08.

For `COc1ccc(CCNC(=O)[C@@H]2c3ccccc3C(=O)N(Cc3cc(F)cc(C(F)(F)F)c3)[C@H]2c2ccc(CO)cc2)cc1`, the z-score is 0.36.

Consider `C=CC[C@H](O)c1ccc(O)c(F)c1`, for which the z-score was -0.426.

On to `CC(C)N1CC=CC23O[C@@H]4/C=C\CCCOC(=O)C4[C@H]2C(=O)N(C(C)CO)[C@@H]3C1=O` (stereo not given in full), for which the z-score is 0.629.

For the compound `C=CCOC(=O)[C@@H]1[C@H]2C(=O)O[C@H](c3ccccc3)[C@H](c3ccccc3)N2[C@H](c2ccc(OCCOC(=O)[C@H]3C[C@H]4C(=O)N[C@@H](CCCCN(C)C)C(=O)N4[C@H]3c3cccc(OCCO)c3)cc2)[C@@]12C(=O)Nc1ccccc12`, the z-score was -2.17.

As for `COCCOC(=O)N1C(=O)[C@@]2(c3cc(C#CC4=CCCCC4)ccc31)[C@H](C(=O)N1CCCCCCC1)[C@H]1C(=O)O[C@H](c3ccccc3)[C@H](c3ccccc3)N1[C@@H]2c1ccccc1OCCO`, the z-score is -0.813.

For `CCCCCN1CC=CC23O[C@@H]4/C=C\CCCOC(=O)C4[C@H]2C(=O)N(CCO)[C@@H]3C1=O` (stereo not given in full), the z-score was 0.218.

`CC(C)N1C(=O)[C@@]2(Cc3ccccc31)c1ccccc1C(=O)N(Cc1ccccc1)[C@H]2c1ccc(CO)cc1`: the z-score is -0.617.

On to `C=C(CC1([C@@H](NP(=O)(c2ccccc2)c2ccccc2)[C@H]2C[C@@H]2CCCC)CC1)c1cccc(OC)c1`, for which the z-score was -4.72.

Take `CC[C@@H](O[Si](C#C[Si](C(C)C)(C(C)C)C(C)C)(C(C)C)C(C)C)c1cn(Cc2cccc(Cl)c2)nn1`: the z-score is 0.0929.

On to `COCCCNC(=O)[C@]1(Cc2ccccc2CN=[N+]=[N-])N=C(c2ccc(OCCCO)cc2)O[C@@H]1c1ccccc1N=[N+]=[N-]`, for which the z-score was -3.93.

Regarding `COc1ccc([Si](C)(C)[C@H]2[C@H](CC(=O)N(CCO)Cc3ccccc3)O[C@@]3(C(=O)N(Cc4cccc(N5CCCCC5=O)c4)c4ccccc43)[C@@H]2C)cc1`, the z-score was -4.18.

Turning to `C=C(/C=C\CNS(=O)(=O)c1ccc(C)cc1)[C@H](O)[C@H]1CCCN1S(=O)(=O)c1ccccc1[N+](=O)[O-]`, the z-score was -1.51.

As for `[N-]=[N+]=NCc1ccccc1[C@H]1OC(c2ccc(OCCCO)cc2)=N[C@@]1(Cc1ccccc1N=[N+]=[N-])C(N)=O`, the z-score is -1.76.

In the case of `C=CCN1C(=O)[C@@]2(O[C@@H](CCO)[C@H]([Si](C)(C)c3ccc(OC)cc3)[C@H]2C)c2cc(N3CCCCC3=O)ccc21`, the z-score is -4.05.

Take `Cc1ccc(S[C@]2(C(=O)NCc3ccccc3)CC(=O)N(Cc3ccccc3C(F)(F)F)[C@@H]2c2ccc(CO)cc2I)cc1`: the z-score is -2.16.

Regarding `C=C[C@H](C)[C@@H](OC(=O)Nc1ccc(SC)cc1)c1ccc(OCCO)cc1`, the z-score was -1.81.

For the compound `CN(C)C(=O)[C@]1(CCS(=O)(=O)c2ccccc2)N=C(c2ccc(OCCCO)cc2)O[C@@H]1c1ccccc1CN=[N+]=[N-]`, the z-score is 0.382.

For the compound `COC(=O)[C@]1(Cc2ccccc2N=[N+]=[N-])N=C(c2ccc(OCCCO)cc2)O[C@@H]1c1ccccc1CN=[N+]=[N-]`, the z-score was -3.98.

For the compound `COc1cccc(C)c1NC(=O)O[C@H]1[C@H](OC(=O)Nc2ccccc2)[C@@H](OC(=O)Nc2ccccc2)[C@@H](OC)O[C@@H]1CO`, the z-score is -3.26.

As to `COCCCNC(=O)[C@@]1(c2ccc([N+](=O)[O-])cc2)CC(=O)N(C2CCCCC2)[C@@H]1c1ccc(CO)cc1I`, the z-score is -0.0154.
